In the library only some 11% were active in any assay of this set; here they are far more common.
AmpC inh no detg = AmpC beta-lactamase inhibition without detergent. P00811. AmpC nitrocefin hydrolysis, absorbance 480 nm, 0.0001% Triton. Potency, µM (titrated, usually from 57.1 µM), usual class: inhibitors. hit rate 0.52% among 330,000. AID 485341; also: nearly all actives have a fitted effect of over 20% in size
Target sequence (P00811 whole entry, looked up): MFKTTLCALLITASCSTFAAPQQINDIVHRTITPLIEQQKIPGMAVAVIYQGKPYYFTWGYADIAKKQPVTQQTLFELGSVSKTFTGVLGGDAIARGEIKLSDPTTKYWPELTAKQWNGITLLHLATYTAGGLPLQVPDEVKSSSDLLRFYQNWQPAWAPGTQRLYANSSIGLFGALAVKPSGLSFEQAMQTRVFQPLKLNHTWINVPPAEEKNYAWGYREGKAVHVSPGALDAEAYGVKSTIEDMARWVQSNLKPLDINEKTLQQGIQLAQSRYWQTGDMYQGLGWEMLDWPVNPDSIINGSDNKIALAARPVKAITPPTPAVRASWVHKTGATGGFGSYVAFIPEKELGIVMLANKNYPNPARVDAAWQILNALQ
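20 mM phosphate pH 7.0 + 0.01% (detergent screen) or 0.0001% Triton X-100; 5.3 nM AmpC reagent; cpd preinc 15 min RT; nitrocefin (800 uM stock) to start; A480 q20 s × 4 min; Activity was normalised to no-enzyme and no-compound control wells.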
HCV inhibitor = inhibitors of hepatitis C virus infection; AID 651820; hit rate 3.4% among 340,000; Huh7.5.1 HCVcc-Cre infection, luciferase reporter, 44 h; Potency, µM (top dose mostly 41.8 µM), usual class: inhibitors
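A cell-based infection assay in which seeded cells (1,000 per well) receive test compound after 4 h, are inoculated with HCVcc-Cre at approximately 0.5 moi, and are incubated 44 h before luminescence detection.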
AmpC inh detg = blocks E. coli AmpC beta-lactamase in detergent assay | P00811 | AmpC hydrolysis of nitrocefin, absorbance 480 nm, 0.01% Triton | Potency, µM (doses to about 114 µM), actives largely listed as inhibitors | hit rate 0.041% among 370,000 | AID 485294; also: nearly all actives have a fitted effect of over 25% in size
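20 mM phosphate pH 7.0 + 0.01% (detergent screen) or 0.0001% Triton X-100; 5.3 nM AmpC reagent; cpd preinc 15 min RT; nitrocefin (800 uM stock) to start; A480 q20 s × 4 min; Activity was normalised to no-enzyme and no-compound control wells.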
Pf growth 96h = P. falciparum growth inhibition at 96 hours | P. falciparum luciferase reporter growth, 96 h | Potency, µM (series often up to 28.7 µM), actives largely listed as inhibitors | hit rate 6.9% among 320,000
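Parasite growth measured via integrated firefly luciferase reporter in P. falciparum. Infected erythrocytes at 2% hematocrit, 0.05% parasitemia final were treated 96 hours at 37 C under 5% CO2, and luminescence was read.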
AMA1 RON2 block = disrupts binding of P. falciparum AMA1 to RON2; hit rate 0.2% among 360,000; Potency, µM (top dose mostly 58.2 µM), usual class: inhibitors; AlphaScreen AMA1-biotinylated RON2 peptide binding; also: nearly all actives have a fitted effect of over 45% in size
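AMA1 (3D7) with his tag at 25 nM final met compounds first, then biotinylated RON2 peptide at 25 nM; detection used donor plus acceptor beads, 10 µg/mL apiece, read by AlphaScreen after 30 min at room temperature.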
Pf growth 48h = inhibits P. falciparum growth in the first generation, 48 h. Potency, µM (titrated, usually from 28.7 µM), actives largely listed as inhibitors. hit rate 5.9% among 310,000. P. falciparum luciferase growth in erythrocytes, 48 h
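Firefly luciferase activity from engineered P. falciparum reports growth; inhibitors lower the luminescent signal. Cultures contained 2% hematocrit erythrocytes at 0.1% final parasitemia.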
Hits are given with their value; n = inactive; u = inconclusive; x = no result given; ! = not confirmed by another sample; [ ] = remark or other dose. Calls follow the shape of the dose curve; as a rule, active = well fitted curve in the direction sought with a large enough effect; inconclusive = small, poorly fitted or top-dose-only effect, or another doubt; inactive = no such curve, though single readings can be large; an effect the other way counts as inactive or inconclusive.

SMILES	AmpC inh no detg	HCV inhibitor	AmpC inh detg	Pf growth 96h	AMA1 RON2 block	Pf growth 48h
Cc1cc(F)ccc1NC(=O)C1CCCN(C(=O)c2cnn(-c3ccccc3)c2-n2cccc2)C1 (centres undefined)	x	x	n	x	x	x
O=C(Nc1cccc2cccnc12)c1ccc(Cl)cc1Cl	n	u	n	n	n	n
Cc1ccc2nc(N3CCN(C(=O)C4COc5ccccc5O4)CC3)sc2c1 (centres undefined)	x	x	n	x	x	x
COC(CNC(=O)c1ccc(CS(=O)(=O)c2ccc(C)cc2)o1)OC	n	n	n	2.6µM	n	n[0.00184 µM]
O=C(CCCCCN1C(=O)c2ccccc2C1=O)NCc1ccco1	n	n	n	1µM	n	x
CC(=O)N(C)c1ccc(OCC(O)CN(c2ccccc2C)S(=O)(=O)c2ccc(C)cc2)cc1 (centres undefined)	n	u	n	2.9µM	n	13µM
O=C1c2[nH]nc(-c3ccccc3O)c2C(c2ccc(F)cc2)N1Cc1ccco1 (centres undefined)	u	n	n	x	n	u
CC(C)COc1cccc(C(=O)Nc2ccc(S(=O)(=O)N3CCOCC3)cc2)c1	n	u	n	x	n	u
Cc1ccccc1NC(=O)Cn1c(=O)oc2ccccc21	n	n	n	4.1µM	n	n
O=C(COc1ccccc1F)Nc1ccc(N2CCOCC2)cc1N1CCOCC1	n	n	n	n	n	u
CC(C)N(C(=O)CSc1nc2ccccc2n1Cc1ccccc1F)C(C)C	n	u	n	n	n	10µM
Cc1ccc(CNC(=O)CCCOc2cc(=O)n(C)c3ccccc23)o1	n	n	n	n	n	u
COCCn1nnnc1C(c1cc2cc(C)cc(C)c2[nH]c1=O)N1CCN(c2ccccc2F)CC1 (centres undefined)	n	n	n	u	n	12µM
Cc1ccc(NC(=O)Nc2nnc(N(C)C3CCCCC3)s2)c(Cl)c1	x	x	n	x	x	x
COc1ccc(CCNC(=O)Cn2c(=O)n(Cc3ccco3)c(=O)c3ccc(Cl)cc32)cc1OC	n	11µM!	n	n	n	u
N=c1c(-c2nc3ccccc3[nH]2)cc(C(=O)c2ccco2)nn1-c1ccccc1	n	7.9µM	u	u	n	u
CN1/C(=C\C=Nc2cc(S(=O)(=O)N3CCOCC3)ccc2N2CCOCC2)C(C)(C)c2ccccc21	n	n	n	8.3µM	n	n
CCOc1ccc(CNC(=O)CCn2c(=O)oc3ccccc32)cc1OC	n	n	u	9.3µM	n	u
CCN(c1ccccc1)S(=O)(=O)c1ccc(Cl)c(C(=O)NCCc2ccc(OC)cc2)c1	n	n	n	u	n	n
CC(C)N(Cc1ccccc1)C(=O)CN1C(=O)COc2ccc(S(=O)(=O)N3CCCCCC3)cc21	n	u	n	n	n	0.83µM
CC(C)n1cc(/C=N/NC(=O)COc2cccc3cccnc23)c2ccccc21	n	u	n	8.3µM	n	u
CCN(CC)c1ccc(C(=O)N/N=C/c2ccccc2OC(F)F)cc1	n	11µM	n	u	n	10µM
COc1ccc(-c2cc3c(=O)n(CC(=O)NCc4cccnc4)ncn3n2)cc1	n	n	n	15µM	n	n
CCOc1ccc(S(=O)(=O)N2CCC(C(=O)N3CCc4ccccc4C3)CC2)cc1	n	n	u	2.94µM	n	u
Cc1ccc(Sc2nc(C)c([N+](=O)[O-])c(C)c2C#N)cc1	n	n	n	u	u	u
SMILES	AmpC inh no detg	HCV inhibitor	AmpC inh detg	Pf growth 96h	AMA1 RON2 block	Pf growth 48h
O=C(NCC(c1cccnc1)N1CCc2ccccc2C1)c1ccc(F)c(F)c1 (centres undefined)	x	x	n	x	x	x
c1ccc(CNc2nc(CN3CCOCC3)nc3scc(-c4ccccc4)c23)cc1	n	n	n	u	n	u
COc1ccccc1N(CC(=O)NCCSCc1ccccc1)S(=O)(=O)c1ccccc1	x	x	x	x	n	x
Cc1nn(Cc2ccc(F)cc2)c2sc(C(=O)Nc3ccc(N4CCOCC4)cc3N3CCOCC3)cc12	n	u	n	14.7µM	u	11.7µM
CC(=O)O[C@]1(C(C)=O)CC[C@H]2[C@@H]3C[C@H](C)C4=CC(=O)CC[C@]4(C)[C@H]3CC[C@@]21C	n	u	n	11.7µM	n	13.1µM
COc1ccc2c(c1OC)C(=O)OC2C1c2cc3c(cc2CCN1C)OCO3 (centres undefined)	n	n	u	12µM	n	n
O=C(c1ccc(Br)cc1)c1sc(N2CCOCC2)nc1-c1ccccc1	n	7.94µM	n	n	n	u
CCOc1cc(CNc2ccc(C(=O)O)cc2)ccc1OCc1ccccc1	x	x	n	x	x	x
COc1cc(C2CC(=O)Nc3c2c(=O)[nH]c2nc4ccccc4n32)ccc1O (centres undefined)	x	x	n	x	x	x
Cc1cc(Br)cnc1NC(=S)Nc1ccc(F)cc1F	n	10µM	n	u	n	u
COc1ccc(S(=O)(=O)N2CCC(C(=O)N3CCc4ccccc4C3)CC2)cc1	n	n	n	n	n	u
Cc1cc(C)c2oc(C(=O)N(Cc3ccc(F)cc3)C3CCS(=O)(=O)C3)cc(=O)c2c1 (centres undefined)	n	n	n	n	n	u
CCOc1ccccc1C(=O)N(Cc1cccs1)c1ccc(Cl)cc1	x	x	n	x	x	x
O=C(Nc1ccc(S(=O)(=O)N2CCOCC2)cc1)c1ccc([N+](=O)[O-])s1	n	8.9µM	n	u	n	u
COc1ccc(S(=O)(=O)N2CCCc3ccccc32)cc1OC	n	n	n	n	n	11.7µM
CCN(CC)c1ccc(/C=N/NC(=O)c2ccc3nc[nH]c3c2)c(O)c1	n	5µM	n	u	n	u
CCOc1cc(S(=O)(=O)N2CCN(CC)CC2)ccc1Cl	n	n	u	u	n	n
COc1ccc(OC)c(S(=O)(=O)NCCc2sc(C)nc2C)c1	x	x	n	x	x	x
N#Cc1c(NC(=O)c2ccccc2)sc2c1CCCCC2	n	u	u	u	n	n
COc1cc(OC)c(NC(=O)c2sc3nc4n(c(=O)c3c2C)CCCC4)cc1Cl	x	x	n	x	x	x
COc1ccc(Br)c(C(=O)N2CCN(S(=O)(=O)c3cccs3)CC2)c1	n	n	n	n	n	3.7µM
Cc1[nH]c2ccc(Br)cc2c1CCNC(=O)c1cc2ccccc2oc1=O	x	x	n	x	x	x
Cc1ccc(C2CC(c3ccccc3OC(F)F)Nc3ncnn32)cc1 (centres undefined)	n	n	n	x	n	12µM
CCOC(=O)c1cc(-c2ccc3c(c2)OCCO3)nc2c1c(C)nn2CCC#N	n	u	n	x	n	9.3µM
CCn1nc(C)c(CCN(C)C(=O)Nc2ccc(C)c(Cl)c2)c1C	x	x	n	x	x	x
Cc1ccc(-c2c(CN3CCN(c4cccc(C)c4)C(C)C3)csc2C)cc1 (centres undefined)	x	x	n	x	x	x
Cc1ccccc1CS(=O)(=O)c1nnc([C@H](Cc2ccccc2)NC(=O)OC(C)(C)C)o1	13µM	n	28µM	u	n	x
Cc1ccc(C(=O)NCC(c2ccco2)N2CCc3ccccc32)cc1C (centres undefined)	n	u	n	u	u	9.3µM

Assay outcomes from PubChem.
